PvdQ inh: P. aeruginosa PvdQ acylase inhibition. purified PvdQ acylase, fluorescence plate reader. inhibition, % at 10 µM. 340,000 compounds, 0.063% hits; in the data active = inhibition above about 30%, passing the limit was not always enough
Statin myotox sup: protects C2C12 myotubes from simvastatin toxicity. AID 602340. rescue of ATP level, % at 7.49 µM. 330,000 compounds, 0.78% hits. ATP luminescence, 48 h; scaled: DMSO 0, geranylgeraniol control 100;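 active = mean ATP rescue above about 67%, or every replicate alone reaching that limit, limit read from the data, passing the limit was not always enough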;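 note: myotubes were challenged with 10 µM simvastatin during compound exposure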
miR122 inh: inhibitors of miR-122 in Huh7 cells. Huh7 miR-122 Renilla luciferase sensor, 48 h; neutral wells = 0, positive control = 100. activation (reporter increase), % at 12.5 µM. AID 602342. 340,000 compounds, 0.3% hits;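 active = mean replicate activation score at least 90 and every replicate individually at or above 90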;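 note: higher luciferase means less miR-122 activity so hits act as miR-122 inhibitors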
DENV2 CPE: DENV2-induced cell death inhibition; DENV2-infected cells, cytopathic effect rescue, plate reader; CPE inhibition, % at 9.99 µM; 350,000 compounds, 1.7% hits; in the data active = CPE inhibition above about 20%, passing the limit was not always enough; tested in BHK-21 cells
PGC1a acetyl inh: modulators of PGC1a acetylation; inhibition, % at 15.6 µM; 350,000 compounds, 0.17% hits; U2OS PGC1a acetylation, AlphaScreen anti-acetyl-lysine; with virally co-expressed GCN5 acetyltransferase;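 active = every replicate shows inhibition of at least 40%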
Each line names hits and unclear results; the compound was inactive in the other large screens; ! = not active in a repeat; [ ] = dose if it differs, or a comment. Only some compounds are listed: those with a hit (about 2.2% of all), similar ones and a draw of the others.

O=C1NC(c2cccc3ccccc23)Nc2ccccc21 (centres undefined)	miR122 inh 150 (no result: Statin myotox sup)
Cc1cccnc1	DENV2 CPE 21
Cc1ccc(S(=O)(=O)NCCN=C(CN2CCCC2)NS(=O)(=O)c2ccc(C)cc2)cc1	Statin myotox sup 112 (no result: DENV2 CPE)
Cc1noc(C)c1S(=O)(=O)Nc1ccc2c(c1)C(=O)N([C@@H](C)CO)C[C@@H](C)[C@@H](CN(C)Cc1ccc(-c3ccccc3)cc1)O2	none (no result: PvdQ inh)
C[C@H]1CN([C@@H](C)CO)C(=O)c2cc(C#CC3CC3)cnc2O[C@H]1CN(C)C	none (no result: PvdQ inh)
Cc1cc(F)ccc1C(O)c1ncc(-c2ccccc2F)[nH]1 (centres undefined)	miR122 inh 112 (no result: PvdQ inh, PGC1a acetyl inh)
COCC(=O)Nc1ccc2c(c1)C(=O)N(C)C[C@H](OC)[C@H](C)CN(C(=O)c1ccccn1)[C@H](C)CO2	DENV2 CPE 31 (no result: PvdQ inh, miR122 inh)
CCN(CC)S(=O)(=O)c1ccc2c(c1)nc(CCC(=O)OCC(=O)Nc1c(F)cccc1F)n2C	DENV2 CPE 45 (no result: Statin myotox sup, miR122 inh, PGC1a acetyl inh)
C[C@@H]1CCCCO[C@H](CN(C)S(C)(=O)=O)[C@@H](C)CN([C@H](C)CO)C(=O)c2cc(NS(=O)(=O)c3ccccc3)ccc2O1	DENV2 CPE inconclusive (no result: PvdQ inh)
CCC(=O)Nc1ccc2c(c1)C(=O)N(C)C[C@@H](OC)[C@@H](C)CN(C(=O)Cc1ccccn1)[C@@H](C)CO2	none (no result: PvdQ inh, miR122 inh)
O=C(C[C@H]1C=C[C@@H](NC(=O)Nc2ccc3c(c2)OCO3)[C@H](CO)O1)NCc1ccccc1	none (no result: PvdQ inh, miR122 inh)
COc1ccc2c3c(n(C)c2c1)[C@H](CO)N(CC1CC1)CC31CCN(C(=O)c2cccnc2)CC1	none (no result: PvdQ inh, Statin myotox sup, miR122 inh)
C[C@@H]1CN([C@H](C)CO)C(=O)c2cccc(NC(=O)c3nc4ccccc4s3)c2O[C@H]1CN(C)C(=O)Nc1ccc2c(c1)OCO2	none (no result: PvdQ inh)
O=C(Nc1cc(F)cc(F)c1)c1sc(Cl)nc1-c1ccccc1	DENV2 CPE 68
C[C@H]1CN([C@@H](C)CO)C(=O)c2cccc(NC(=O)CCCCCC(=O)Nc3ccccc3N)c2O[C@@H]1CN(C)Cc1ccc(-c2ccccc2)cc1	none (no result: PvdQ inh, Statin myotox sup, miR122 inh)
Cc1ccc(NC(=O)c2ccc(S(=O)(=O)N3CC(C)CC(C)C3)cc2)cc1S(=O)(=O)N1CCOCC1 (centres undefined)	DENV2 CPE 46 (no result: miR122 inh, PGC1a acetyl inh)
CCc1ccc(C(=O)COC(=O)c2cccs2)cc1	none (no result: DENV2 CPE)
CCCOC(=O)c1ccc(O)cc1	DENV2 CPE 26
Cc1noc(C)c1NC(=O)N(C)C[C@@H]1Oc2c(NC(=O)Nc3ccc4c(c3)OCO4)cccc2C(=O)N([C@H](C)CO)C[C@@H]1C	none (no result: PvdQ inh)
Cn1c(=O)c2c(nc(N3CCCCCC3)n2CC(O)COc2ccccc2)n(C)c1=O (centres undefined)	none (no result: DENV2 CPE)
Fc1ccc(-c2csc(-c3ccccn3)n2)cc1F	PvdQ inh 33.1 (no result: Statin myotox sup, miR122 inh, PGC1a acetyl inh)
O=C(C[C@@H]1CC[C@@H]2[C@H](COC[C@H](O)CN2Cc2cccc(Cl)c2)O1)N1CCOCC1	DENV2 CPE 103 (no result: PvdQ inh)
CN(C)C(=O)C[C@H]1C=C[C@@H](NC(=O)NC2CCCC2)[C@@H](CO)O1	DENV2 CPE inconclusive (no result: PvdQ inh, miR122 inh)
CCCC(=O)Nc1ccc2nn(-c3ccc(OC)cc3)nc2c1	DENV2 CPE 26
C[C@H]1CN([C@@H](C)CO)C(=O)Cc2cc(NC(=O)Nc3ccc(C(F)(F)F)cc3)ccc2O[C@H]1CN(C)C(=O)Nc1cccc2ccccc12	none (no result: PvdQ inh)
CCOC(=O)N1CCN(C(=O)C2CC(c3ccccc3OC)=NO2)CC1 (centres undefined)	Statin myotox sup 105.9
C[C@@H]1CN([C@@H](C)CO)C(=O)Cc2cc(NC(=O)Nc3cccc4ccccc34)ccc2O[C@@H]1CN(C)C(=O)NC1CCCCC1	miR122 inh 167[16.7 µM] (no result: PvdQ inh)
Cc1ccc(NC(=O)CN(C)C(=O)c2ccccc2OCc2c(C)noc2C)cc1	none
COc1cccc(CNC(=O)C[C@H]2CC[C@@H]3[C@H](COc4ccc(NC(C)=O)cc4C(=O)N3C)O2)c1	none (no result: PvdQ inh)

Compound activity from PubChem BioAssay.
